Test results: PubChem BioAssay (Tox21)
Records with an inconclusive call do not appear. A number with no mark means an inactive call. Activity calls are given as the source filed them. The call rests on the fitted dose curve.

Target: Beta-2 adrenergic receptor (Homo sapiens) (UniProt P07550)
Test: Adrenergic beta2 receptor (ADRB2) small molecule agonists, cell-based qHTS assay (AID 1963593)
Settings: CHO-ADRB2 cells, cAMP HTRF, 30 min; series mostly up to 92.4 µM; activation: at the top concentration
From the text: National Center for Advancing Translational Sciences [NCATS]
Division of Preclinical Innovation [DPI]
U.S. Environmental Protection Agency [EPA]
National Institutes of Environmental Health Sciences [NIEHS]
National Toxicology Program [NTP]
U.S. Food and Drug Administration [FDA]
Beta adrenergic receptors (Beta-ARs) belong to the G-protein coupled receptor (GPCR) superfamily, includes three subtypes - beta1, beta2, and beta3. Beta1-AR is the predominant receptor subtype expressed in the heart, and beta2-AR is expressed in the kidney, lung, blood vessel and in the heart, and beta3 is found in the adipocytes. Beta1 and 2 ARs couple to Gs protein and elevate cyclic adenosine mono phosphate (cAMP), which activates protein kinase A and leads to the downstream signaling responsible for the physiological actions. Beta-AR agonists or antagonists are the most prescribed therapeutic agents for heart failure and asthma, and these were one of the first target receptors for the rational drug design. Tox21 10K compound library was screened using the cAMP-Gs dynamic assay (Cisbio Bioassays, Shelton, CT) to identify agonists/antagonists of the Gs-coupled human adrenergic, beta2 receptor (ADRB2) in the CHO-ADRB2 cell line (Codex BioSolutions, Inc. Gaithersburg, MD), which stably over-expresses ADRB2. The principle of cAMP-Gs dynamic assay is based on HTRF technology, which facilitates the fluorescence resonance energy transfer (FRET) between donor Europium cryptate and acceptor d2-labeled cAMP. The cAMP generated within cells competes with the red acceptor, d2-labled cAMP, for binding to the monoclonal anti-cAMP-cryptate (Europium donor). An increase in intracellular cAMP leads to the disruption of FRET signal, and the signal is inversely proportional to the cAMP concentration. Isoproterenol HCl (Sigma-Aldrich, St. Louis, MO) was used as a positive control in the screening.
Tox21 Assay Protocol Summary:
CHO-ADRB2 cells were dispensed at 1,000/well in 4uL assay medium into white/solid 1536-well plates (Greiner Bio-One North America Inc., Monroe, NC) using a Multidrop Combi dispenser (ThermoFisher Scientific, Waltham, MA). The assay plates were incubated at 37C and 5% CO2 for an overnight (18-20hr). Then positive control and test compounds dissolved in DMSO were transferred to the assay plates at 23nL using a Pintool station (Wako, San Diego, CA). Following the compound and positive control transfer, 1uL stimulation mix containing 100uM IBMX and 25uM Ro-20-1724 was added to each well of the assay plates using BioRAPTR Flying Reagent Dispenser (FRD, Beckman Coulter, Brea, CA). The assay plates were incubated at room temperature for 0.5hr. Then 2.5ul each d2-labled cAMP and anti-cAMP-cryptate solutions were added separately to each well of the assay plates using an FRD and the assay plates were incubated at room temperature for 1hr.
On the % scale 0 is the no-effect control and ±100 the full control effect.

Chain of Beta-2 adrenergic receptor (Homo sapiens) (P07550 whole entry, looked up): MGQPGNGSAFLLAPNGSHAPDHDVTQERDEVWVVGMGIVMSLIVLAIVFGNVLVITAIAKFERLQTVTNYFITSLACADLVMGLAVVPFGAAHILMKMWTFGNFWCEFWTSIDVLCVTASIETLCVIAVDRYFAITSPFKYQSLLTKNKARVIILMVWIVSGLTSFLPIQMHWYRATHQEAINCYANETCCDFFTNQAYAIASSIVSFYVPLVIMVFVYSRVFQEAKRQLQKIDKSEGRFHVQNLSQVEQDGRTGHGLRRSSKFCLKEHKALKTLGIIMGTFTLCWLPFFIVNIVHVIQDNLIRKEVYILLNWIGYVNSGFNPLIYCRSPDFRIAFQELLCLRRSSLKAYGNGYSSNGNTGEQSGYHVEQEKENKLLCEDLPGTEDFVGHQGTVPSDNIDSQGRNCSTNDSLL

First: CC1=CC[C@@]23C[C@@H]1C(C)(C)[C@@H]2CC[C@H]3C
Second: C=CC(=O)O[C@H]1C[C@@H]2CC[C@@]1(C)C2(C)C
The “activation” value of the first is lower: 3.55% for the first, 19% for the second.

Going from `O=[N+]([O-])c1ccc2c(c1)Cc1ccccc1-2` to `O=Cc1cccc([N+](=O)[O-])c1`, the “activation” value falls from 16.8% to 3.49%.

Going from `OCC#CCO` to `CC(CO)CO`, the “activation” value falls from 13.3% to -2.49%.

Compared with `O=CC1CC1`, `CCCCCC=O` is higher in “activation” value: -23.9% for the first, 16.2% for the second.

First: O=S(=O)(O)CCCN1CCOCC1
Second: CCSC(=O)N(CC(C)C)CC(C)C
The “activation” value of the first is lower: -7.94% for the first, 6.74% for the second.

First: CCc1ccc(C)nc1
Second: CCc1ccc(C=O)cc1
The “activation” value of the first is lower: 0.468% for the first, 1.81% for the second.

First: C[N+](C)(C)CCO
Second: CC/C=C/CCO
The “activation” value of the first is higher: 15.3% for the first, 0.937% for the second.

First: Cc1cc(C)c(C)c(O)c1
Second: Cc1ccc(NC(=O)N(C)C)cc1NC(=O)N(C)C
The “activation” value of the first is lower: -27.2% for the first, 14.8% for the second.

Compared with `N[C@@H](Cc1c[nH]c2ccccc12)C(=O)O`, `C/C=C/c1ccc(OC)c(OC)c1` is higher in “activation” value: -22.1% for the first, -2.85% for the second.

First: OC[C@H]1O[C@@H](O[C@H]2[C@H](O)[C@@H](O)[C@H](O)O[C@@H]2CO)[C@H](O)[C@@H](O)[C@H]1O
Second: C=CC(=O)OCCN(CC)CC
The “activation” value of the first is lower: 2.69% for the first, 19.8% for the second.

Compared with `CCOC(OCC)OCC`, `CCOCCOCCOCC` is higher in “activation” value: 4.19% for the first, 7.91% for the second.

First: CCCC/C=C\CCCCCCCCCC=O
Second: CC(C)(O)C(=O)O
The “activation” value of the first is lower: 9.23% for the first, 27.4% for the second.

For `CC(C)OC(C)C`, the “activation” value was 1.37%.

Going from `CC[N+](C)(C)c1cccc(O)c1` to `OCc1ccccc1O`, the “activation” value rises from -20.5% [at 42.5 µM] to 27.4% [at 42.5 µM].

Compared with `O=C1OC2(c3ccc(O)cc3Oc3cc(O)ccc32)c2ccccc21`, `CC(=O)NC(Cc1ccccc1)C(=O)O` (stereo not given) is higher in “activation” value: -2.69% [at 42.5 µM] for the first, 23.9% [at 42.5 µM] for the second.

First: CCOC(=O)n1ccn(C)c1=S
Second: CCOc1ncc(F)c(=O)[nH]1
The “activation” value of the first is lower: 9.8% [at 42.5 µM] for the first, 15.3% [at 42.5 µM] for the second.

Compared with `CC[C@]1(O)C[C@@H]2CN(CCc3c([nH]c4ccccc34)[C@@](C(=O)OC)(c3cc4c(cc3OC)N(C)[C@H]3[C@@](O)(C(=O)OC)[C@H](OC(C)=O)[C@]5(CC)C=CCN6CC[C@]43[C@@H]65)C2)C1`, `CN(C)c1cc(NC(=O)CNC(C)(C)C)c(O)c2c1C[C@H]1C[C@H]3[C@H](N(C)C)C(=O)C(C(N)=O)=C(O)[C@@]3(O)C(=O)C1=C2O` is lower in “activation” value: 6.42% [at 42.5 µM] for the first, -16.4% [at 42.5 µM] for the second.

Going from `O=c1cc(CO)occ1O` to `CSc1ccc(C(=O)c2[nH]c(=O)[nH]c2C)cc1`, the “activation” value falls from 13.8% [at 42.5 µM] to -6.81% [at 42.5 µM].

First: FC(F)(F)c1ccccc1-n1ccnc1
Second: CN1[C@@H]2CC[C@H]1CC(NC(=O)n1c(=O)[nH]c3ccccc31)C2 (stereo not given in full)
The “activation” value of the first is lower: -0.723% [at 42.5 µM] for the first, 8.8% [at 42.5 µM] for the second.

In the case of `CCCOCCO`, the Potency is reported as “inactive”.
`O=S(=O)(O)c1ccccc1` was tested, and the Potency was “inactive”.
For `Oc1ccc(/C=C/c2cc(O)cc(O)c2)cc1`, the Potency was “inactive”.
